The text below walks through data of PubChem BioAssay AID743261 (The Scripps Research Institute Molecular Screening Center, 2014).

Screen size: about 3,300 compounds; about 35 (1%) were called active. These entries were drawn from the full list. Unmarked numbers belong to inactive results. Rule as the data show it: active = inhibition above about 11%; inactive = the rest.

As usually defined, the inhibition is the drop in the measured response relative to a control, in per cent.

The target in this test is 1-phosphatidylinositol 4,5-bisphosphate phosphodiesterase beta-3 (Homo sapiens) (UniProt Q01970). The test is described as follows: retest of human PLCB3 enzyme blockers – biochemical, fluorescence, purified enzyme, confirmation (AID 743261). The settings on record: purified PLC-beta3, fluorogenic substrate fluorescence; at 12.3 µM; active compounds read high.
Chain of 1-phosphatidylinositol 4,5-bisphosphate phosphodiesterase beta-3 (Homo sapiens) (Q01970 whole entry, looked up): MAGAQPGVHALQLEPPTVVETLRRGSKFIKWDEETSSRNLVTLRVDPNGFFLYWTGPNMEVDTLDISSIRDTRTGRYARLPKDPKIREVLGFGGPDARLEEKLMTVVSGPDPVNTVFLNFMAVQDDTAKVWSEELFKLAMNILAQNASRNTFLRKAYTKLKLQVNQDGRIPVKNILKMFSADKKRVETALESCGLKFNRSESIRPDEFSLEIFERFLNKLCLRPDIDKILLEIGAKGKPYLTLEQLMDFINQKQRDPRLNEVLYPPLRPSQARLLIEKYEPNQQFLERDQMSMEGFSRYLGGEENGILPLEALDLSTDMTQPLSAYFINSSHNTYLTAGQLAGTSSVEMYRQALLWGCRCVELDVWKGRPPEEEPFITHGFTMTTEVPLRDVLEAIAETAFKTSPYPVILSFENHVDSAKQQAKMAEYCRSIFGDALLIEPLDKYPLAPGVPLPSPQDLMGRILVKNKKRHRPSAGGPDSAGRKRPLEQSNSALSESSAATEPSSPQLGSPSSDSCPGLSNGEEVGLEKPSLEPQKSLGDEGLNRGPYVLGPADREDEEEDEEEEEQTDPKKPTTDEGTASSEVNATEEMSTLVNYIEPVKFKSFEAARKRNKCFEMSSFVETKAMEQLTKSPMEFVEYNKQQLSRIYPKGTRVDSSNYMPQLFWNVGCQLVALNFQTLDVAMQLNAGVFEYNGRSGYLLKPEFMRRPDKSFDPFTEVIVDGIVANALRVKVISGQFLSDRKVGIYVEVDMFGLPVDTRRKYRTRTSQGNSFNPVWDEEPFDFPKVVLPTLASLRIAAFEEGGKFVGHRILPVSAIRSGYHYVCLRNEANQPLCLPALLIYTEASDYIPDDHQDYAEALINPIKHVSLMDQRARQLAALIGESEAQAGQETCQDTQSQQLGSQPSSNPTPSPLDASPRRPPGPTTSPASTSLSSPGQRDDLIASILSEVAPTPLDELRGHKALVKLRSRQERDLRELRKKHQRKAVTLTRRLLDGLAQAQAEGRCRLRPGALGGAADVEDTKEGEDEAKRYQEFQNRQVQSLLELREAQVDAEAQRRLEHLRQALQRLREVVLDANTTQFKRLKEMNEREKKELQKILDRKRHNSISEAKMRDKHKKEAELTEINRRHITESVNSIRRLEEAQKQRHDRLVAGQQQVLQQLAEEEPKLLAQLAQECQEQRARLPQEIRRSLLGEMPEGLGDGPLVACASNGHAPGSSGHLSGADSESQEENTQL
As to `O=C(COc1ccc(Cl)cc1)N1CCN(c2cccc(C(F)(F)F)c2)CC1`, the inhibition was -5.48%. Then `COc1ccccc1C(=O)N1C(CC(=O)Nc2ccccc2C)C(=O)NC2CCCCC21` (stereo unspecified), with -8.41%; and `COc1ccccc1CCNC(=O)CN1C(=O)NC2(CCCC2)C1=O`, with 7.54%; and `Cc1c(C(=O)c2cccc([N+](=O)[O-])c2)c2ccccn2c1CCC#N`, with 6.14%. With `CC1(C)CC(=O)C=C(NC2CC(C)(C)NC(C)(C)C2)C1` the figure was 0.58%; with `CCOc1ccccc1NC(=O)CCN1CCN(S(=O)(=O)c2ccc(OC)cc2)CC1`, -0.62%; with `Cc1ccc(C)c(N2CCN(S(=O)(=O)c3c(C)[nH]c(C)c3C(=O)N3CCCC3)CC2)c1`, -5.1%.

Take `O=S(=O)(Nc1ccc(Oc2ncccn2)c(Cl)c1)c1ccc(F)cc1`: the inhibition is -3.4%. Then `O=C(NCc1cccnc1)c1cc(C2CCCCN2C(=O)CCc2ccccc2)on1` (stereo unspecified), with 1.6%; and `CCN(CC)Cc1csc2ccc(Br)cc12`, with 0.36%; and `CNC(=O)c1ccc(NC(=O)c2cccc(C(F)(F)F)c2)cc1`, with -1.78%. Regarding `Nn1cnnc1N/N=C/c1cc([N+](=O)[O-])c(Cl)cc1Cl`, the inhibition is -0.09%.

For the molecule `N#C[C@]1(S(=O)(=O)c2ccccc2)C[C@@H]2ON=C(c3cccc(Br)c3)[C@@H]2C1`, the inhibition is 0.44%.

Consider `Nc1nnc(SCC(=O)OCc2ccc(Cl)c(Cl)c2)s1`, for which the inhibition is -2.66%.

For `Cc1cc(C)c(NC(=O)CN2CCOCCOCCOCCOCC2)c(C)c1`, the inhibition is 0.38%. Then `Cc1ccc(S(=O)(=O)N2CCCCC2)cc1NC(=O)CCNC(=O)c1ccccc1`, with -5.41%. As to `CCc1c(C)n([O-])c2c([n+]1=O)CCCCC2`, the inhibition is -2.11%. As for `Cc1nc(Nc2ccccc2C)c2cnn(C)c2n1`, the inhibition is -0.91%.

For the molecule `CCC[C@H]1CCCC/C=C\CCCC(=O)OCCN1C(=O)OC(C)(C)C`, the inhibition was 7.62%. Then `NC1=NN(c2cccc(C(=O)O)c2)C(=O)C1`, with 0.11%; and `CCOc1cccc(-c2nnc3sc(COc4ccc(OC)cc4)nn23)c1`, with -3.2%; and `O=[N+]([O-])c1cc(C(F)(F)F)ccc1NN=C1CCCC1`, with 2.81%.

For the molecule `C[C@H](C(=O)N(C)c1ccccc1)[C@@H](O)c1ccc2ccccc2c1`, the inhibition is -3.71%. Consider `COc1ccc(/C(C)=N/N2CCOCC2)c(O)c1`, for which the inhibition was -14.9%. With `CC(=O)c1c(C)[nH]c(C(=O)OCC(=O)Nc2cc(S(=O)(=O)N3CCCCC3)ccc2C)c1C` the figure was 2.76%; with `Cc1nc2ccc(NC(=O)c3cccc(S(=O)(=O)N4CCOCC4)c3)cc2s1`, -9.8%; with `CC1Oc2ccccc2N(Cc2cccnc2)C1=O` (stereo unspecified), -1.95%. Take `CCOc1ccccc1NC(=O)c1cccnc1`: the inhibition is -4.38%. With `CCOC(=O)C1CCN(C(=O)c2ccccc2N(C)S(=O)(=O)c2ccccc2)CC1`, the inhibition is 1.21%.

As to `Cc1ccc(N2CC(C(=O)NCCS(=O)(=O)N3CCN(c4ccccc4)CC3)CC2=O)cc1` (stereo unspecified), the inhibition is 3.26%.

`CC(C)(C)c1ccc(C(=O)Nc2cc(Cl)c(Br)cc2C(=O)O)cc1`: the inhibition was -8.39%. With `CC(C)n1c(CN2CCN(Cc3ccccc3)CC2)nc2ccccc21` the figure was -2%; with `CCC1CCCCN1C(=O)CSc1nc(C)cc(C)n1` (stereo unspecified), -1.69%; with `CN(C)S(=O)(=O)c1cccc(NC(=O)COC(=O)C2(c3ccccc3F)CCCC2)c1`, 0.6%. Then `Cc1cc2nc(SCCN3CCOCC3)[nH]c2cc1C`, with 0.27%; and `COC(=O)CN1C(=O)C(O)=C(C(C)=O)C1c1ccc([N+](=O)[O-])cc1` (stereo unspecified), with 2.66%; and `CCOC(=O)Nc1ccc(NC(=O)OCC)cc1`, with 4.88%. Then `COC(=O)NC1(C(F)(F)F)NC(=O)N(C2CCCCC2)C1=O` (stereo unspecified), with 2.36%; and `COc1cc(NC(=O)COC(=O)c2ccc([N+](=O)[O-])s2)cc(OC)c1OC`, with 2.2%; and `COCc1cc(C(C)=O)ccc1OC`, with 0.95%.

Regarding `COc1cc(OC)nc(S(C)(=O)=O)n1`, the inhibition was -3.28%. Then `Cc1ccc(-n2ncc3c2CC(C)(C)CC3NC(=O)CCc2cnn(C)c2)cc1` (stereo unspecified), with 0.66%. In the case of `COc1ccc(/C=C2\N=C3CCCN3C2=O)cc1`, the inhibition was -5.85%. Then `CCOc1ccc(CCNC(=O)COC(=O)CCS(=O)(=O)c2ccc(C)cc2)cc1OCC`, with -2.58%; and `O=C1/C(=C\c2ccsc2)NC(=S)N1c1ccccc1`, with -5.74%. For `O=C1N[C@@H](c2ccccc2)COC(=O)[C@H](Cc2ccc(F)cc2)C/C=C\C[C@@H]1CC(=O)N(CCO)Cc1ccccc1`, the inhibition was 0.87%. With `C=CC1=C(C(=O)O)N2C(=O)[C@@H](NC(=O)/C(=N\OCC(=O)O)c3csc(N)n3)[C@H]2SC1`, the inhibition was 20.5% (active). With `Cc1ccc(NC(=S)N(Cc2ccco2)C(C)c2cccs2)cc1` (stereo unspecified) the figure was -0.01%; with `Cc1ccc(C23CC4CC(CC(C(=O)NCC(=O)O)(C4)C2)C3)cc1`, 4.19%. Consider `COC(=O)C[C@@H]1CC[C@@H]2[C@H](COc3ccc(NC(=O)c4cccc(F)c4)cc3C(=O)N2C)O1`, for which the inhibition is 2.78%. Then `CC(C)CCSc1ncnc2c1oc1nc3c(cc12)COC(C)(C)C3`, with -2.11%; and `Cc1cc(NC(=O)c2ccc(F)cc2)ccc1NC(=O)c1ccco1`, with 8.74%. Then `Nc1nc(NCC(=O)O)nc(N2CCCCCC2)c1[N+](=O)[O-]`, with 5.2%. With `O=C(C1CCCO1)N1CCN(C(=S)Nc2cccc(Cl)c2)CC1` (stereo unspecified) the figure was -2.93%; with `Cc1cc(NC(=O)COn2nnc3ccccc32)no1`, -9.92%; with `CC(C)Oc1ccc(CC(=O)NNC(=S)Nc2ccc(Br)cc2)cc1`, -6.23%.
